About 83,000 compounds went through this panel and 20% of them were active in at least one assay; those are over-represented in the sample as a whole.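 Results are percent growth after 48 hours of single-concentration exposure. 100 means growth as in untreated cells, lower positive values show inhibition; negative values down to -100 show cell death.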 Unmarked numbers belong to inactive results. The source made the active and inactive calls. The calls were made as follows: active = growth percent below 10; inactive = the rest.

Among the test systems are SK-MEL-2 melanoma; EKVX NSCLC; SN12C renal; TK-10 renal; ACHN renal; CAKI-1 renal; A498 renal; CCRF-CEM leukemia; MOLT-4 leukemia.
Common to all, as to test: NCI-60 one-dose screen, 48 h (100 = growth as untreated, 0 = no growth, -100 = all killed)
Holding throughout (conditions): 10 µM

Take `CCN(CC)CCN1c2nc3ccccc3cc2Sc2cc3ccccc3nc21`: the growth is -35.9% (active) in the assay with SK-MEL-2 melanoma; -3.38% (active) in the assay on EKVX NSCLC; 27% in the assay with SN12C renal; 82% in the assay on TK-10 renal; 24.9% in the assay on ACHN renal; 8.6% (active) in the assay on CAKI-1 renal. Also, the figures for the growth with A498 renal, in the assay on CCRF-CEM leukemia and in the assay with MOLT-4 leukemia were 25.7%, -27.3% (active) and -47.8% (active), respectively.

In the case of `Oc1ccc(-c2[nH]c3ccccc3c2-c2nc3ccccc3o2)cc1`, the growth in the assay on SK-MEL-2 melanoma was 66.9%; with EKVX NSCLC it was 83%; in the assay on SN12C renal, 84.2%; in the assay with TK-10 renal, 84.8%; in the assay with ACHN renal, 51.6%; in the assay with CAKI-1 renal, 64%. Moreover, the growth in the assay on A498 renal was 81.4%; in the assay with MOLT-4 leukemia, 58.9%.

Consider `C/C=C/C1=CN2C(=O)c3cc(OC4OC(C)C(NC)C(C)(O)C4O)c(C)c(O)c3N=C[C@@H]2C1` (stereo not given in full), for which the growth in the assay with SK-MEL-2 melanoma is 17.9%; in the assay with EKVX NSCLC, -3.19% (active); with SN12C renal, 1.37% (active); in the assay with TK-10 renal, 16.2%; in the assay on ACHN renal it was 3.15% (active); with CAKI-1 renal, 9.27% (active). The growth in the assay with CCRF-CEM leukemia was 1.22% (active); in the assay on MOLT-4 leukemia, 2.33% (active).

`CCOC(=O)c1sc2ncnc(Nc3ccc4c(cnn4C(=O)Nc4ccc(C)c(Cl)c4)c3)c2c1C`: the growth in the assay with SK-MEL-2 melanoma was 83.5%; in the assay on EKVX NSCLC, 97.6%; in the assay on SN12C renal, 96.5%; with TK-10 renal, 90.8%; in the assay with ACHN renal it was 107%; with CAKI-1 renal it was 96%. Moreover, the growth with MOLT-4 leukemia was 95.6%.

`COC1=CC(=O)OC(c2ccc(OC)cc2)C1` (stereo not given): the growth is 98.9% in the assay with SK-MEL-2 melanoma; 96.1% in the assay with EKVX NSCLC; 99.3% with SN12C renal; 104% in the assay on TK-10 renal; 103% in the assay with ACHN renal; 85.8% in the assay with CAKI-1 renal. For the same compound, the growth with A498 renal is 96.4%; with CCRF-CEM leukemia it was 107%; in the assay with MOLT-4 leukemia, 101%.

Consider `O=C(CCCNC(=O)c1nc(-c2ccccc2)n(-c2ccccc2)n1)NO`, for which the growth with SK-MEL-2 melanoma was 97.9%; with EKVX NSCLC it was 96.8%; with SN12C renal, 101%; in the assay with TK-10 renal, 85.9%; in the assay on ACHN renal, 114%; in the assay with CAKI-1 renal it was 98%. Further, the growth in the assay with MOLT-4 leukemia was 101%.

In the case of `OCC1OC(n2cnc3c(NCc4ccco4)ncnc32)C(O)C1O` (stereo not given), the growth was 76% in the assay with SK-MEL-2 melanoma; 65.3% in the assay on EKVX NSCLC; 7.6% (active) with SN12C renal; 41.4% in the assay with TK-10 renal; 4.08% (active) with ACHN renal; 14.1% in the assay with CAKI-1 renal. Besides, the growth was 9.69% (active) in the assay on A498 renal, 6.74% (active) in the assay on CCRF-CEM leukemia and -4.64% (active) in the assay with MOLT-4 leukemia.

Consider `CCCCCCCCCCCC[n+]1c(C)cc(N)c2ccccc21`, for which the growth with SK-MEL-2 melanoma is -52.1% (active); in the assay with EKVX NSCLC it was 14.5%; with SN12C renal, 7.94% (active); in the assay on TK-10 renal it was 7.85% (active); with ACHN renal, 12%; with CAKI-1 renal, 25.7%. In addition, the values for the growth in the assay with CCRF-CEM leukemia and in the assay on MOLT-4 leukemia were 9.62% (active) and -24.1% (active), respectively.

On to `CCn1cc(C(=O)O)c(=O)c2cc(F)c(N3CCNCC3)cc21`, for which the growth in the assay with SK-MEL-2 melanoma is 113%; in the assay on EKVX NSCLC, 102%; in the assay on SN12C renal, 106%; in the assay on TK-10 renal it was 116%; with ACHN renal, 95.5%; with CAKI-1 renal, 96.5%. The growth in the assay with A498 renal is 117%; in the assay on MOLT-4 leukemia it was 93.5%.

As to `C(=N\Nc1ncnc2sc3c(c12)CCNC3)/c1cccc2ccccc12`, the growth with SK-MEL-2 melanoma is 109%; with EKVX NSCLC, 92.7%; in the assay on SN12C renal it was 82.4%; with TK-10 renal, 104%; in the assay on ACHN renal, 47.9%; in the assay with CAKI-1 renal, 92%. In addition, the growth in the assay with A498 renal was 98%; in the assay with MOLT-4 leukemia, 48.1%.

Turning to `O=C(c1ccccc1)N(C(=O)c1ccccc1)N1CCCC1`, the growth with SK-MEL-2 melanoma is 95.6%; in the assay on EKVX NSCLC, 103%; with SN12C renal, 100%; in the assay with TK-10 renal it was 101%; with ACHN renal, 96.3%; in the assay on CAKI-1 renal, 91.1%. For the same compound, the growth is 106% in the assay on A498 renal, 94.8% in the assay on CCRF-CEM leukemia and 99.3% in the assay with MOLT-4 leukemia.

Take `O=C(NCCCNS(=O)(=O)c1ccc(Cl)cc1)Nc1ccc(-n2cc(-c3ccncc3)c(-c3ccc(Cl)c(O)c3)n2)cc1`: the growth with SK-MEL-2 melanoma is 43.4%; with EKVX NSCLC, 61.7%; in the assay with SN12C renal, 46.1%; with TK-10 renal, 62.5%; in the assay with ACHN renal, 26.4%; with A498 renal it was 50.1%. The figures for the growth in the assay on CCRF-CEM leukemia and in the assay on MOLT-4 leukemia were 23.5% and 15.6%, respectively.

For `CC(=O)N[C@H](C(=O)N[C@@H](CCCNC(=N)N)C(=O)N[C@@H](CCCCN)C(=O)N[C@@H](CCCNC(=N)N)C(=O)N[C@]1(C)CCCCCC/C=C\CCC[C@@](C)(C(=O)N[C@@H](CCCNC(=N)N)C(=O)N[C@@H](CCC(=O)O)C(=O)N[C@@H](CC(C)C)C(=O)N[C@H](C(=O)N[C@@H](CCC(=O)O)C(N)=O)C(C)C)NC(=O)[C@H](CCC(N)=O)NC(=O)[C@H](CC(C)C)NC(=O)[C@H](CC(C)C)NC(=O)[C@H](CCCNC(=N)N)NC(=O)[C@H](CCCNC(=N)N)NC(=O)[C@H](CC(C)C)NC1=O)C(C)C`, the growth in the assay on SK-MEL-2 melanoma is 53.5%; with EKVX NSCLC, -22.3% (active); with SN12C renal, -41.3% (active); with TK-10 renal it was -43% (active); in the assay with ACHN renal it was 9.21% (active); in the assay on CAKI-1 renal it was 16.1%. The growth is 1.28% (active) with A498 renal and 34.6% in the assay with MOLT-4 leukemia.

Consider `CN(C)c1ncnc2c1nnn2C1OC(CO)C(O)C1O` (stereo not given), for which the growth in the assay on SK-MEL-2 melanoma was -17.2% (active); with EKVX NSCLC, 39.9%; with SN12C renal, 18.7%; in the assay with TK-10 renal it was -2.87% (active); with ACHN renal it was 5.56% (active); in the assay with CAKI-1 renal, 7.19% (active). The growth is 22.3% in the assay on A498 renal, 8.83% (active) in the assay on CCRF-CEM leukemia and 8.29% (active) in the assay on MOLT-4 leukemia.

(Values after PubChem BioAssay (NCI).)
